This experiment in a line: NCI Yeast Anticancer Drug Screen. Data for the sgs1 strain (AID 173).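 Further: 0% = growth of vehicle-only control cultures.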 The conditions noted are these: S. cerevisiae sgs1 mutant, hits give high values. How it is done:
Growth inhibition of yeast strains with defined genetic alterations is measured as a screen for potential anti-cancer activity. Selected strains with alterations in DNA damage repair or cell cycle control were exposed to compounds and growth inhibition was measured relative to vehicle treated controls. The strain used in this assay is sgs1

Molecules are shown by their SMILES. This is part of a sample that, as a whole, favours compounds with a hit. Of some 79,000 tested, about 15% had one in any assay. Values without a mark were called inactive. Active and inactive are the calls of the source. No stated cut-off is given here; in the data, active means growth inhibition above about 70%; inactive means the rest.

`COc1cc2ccnc(-c3c4ccccc4c(N)c4c(OC)c(OC)ccc34)c2cc1OC`: the growth inhibition (at 1.2 µM) was -1%; the growth inhibition (at 3.7 µM) is 1%; the growth inhibition (at 11.0 µM) was 6%; the growth inhibition (at 33.0 µM) is 23%; the growth inhibition (at 100.0 µM) is 70% (active).
The matching figures for `Cn1c(-c2ccc(/C=N\N3CCN(/N=C/c4ccc(-c5c[n+]6ccccc6n5C)cc4)CC3)cc2)c[n+]2ccccc12`: -20%, -33%, -17%, 65% and 90% (active).
The like results for `Nc1ccc2c(c1)C(=O)c1ccc(F)cc1-2` were, in that order, -4%, -4%, 0%, 2% and 4%.
Consider `Brc1ccccc1-c1ncc(-c2ccccc2)o1`, for which the growth inhibition (at 1.2 µM) is -1%; the growth inhibition (at 3.7 µM) is -17%; the growth inhibition (at 11.0 µM) is 7%; the growth inhibition (at 33.0 µM) is 50%; the growth inhibition (at 100.0 µM) is 60%.
In the case of `N=C1N=Nc2nc(C3(c4nc5n(c4O)C(=N)N=N5)Cc4ccccc4C3=O)c(O)n21` (stereo not given), the growth inhibition reads like this: (at 1.2 µM) 4%; (at 3.7 µM) 10%; (at 11.0 µM) 21%; (at 33.0 µM) 74% (active); (at 100.0 µM) 95% (active).
`CC(=O)OCC(C)Cc1cc2c(cc1Br)OCO2` (stereo not given): the growth inhibition was -66% (at 1.2 µM); -14% (at 3.7 µM); 3% (at 11.0 µM); 15% (at 33.0 µM); 78% (active) (at 100.0 µM).
The like results for `OC1(c2ccccc2)CCCc2ccc(Cl)cc21` (stereo not given) were, in that order, 0%, 0%, 0%, 33% and 99% (active).
The matching figures for `Cc1ccc2c(c1)C1(SC(C)C(=O)N1c1ccc(Cl)cc1)C(=O)N2` (stereo not given): 2%, 7%, 25%, 94% (active) and 99% (active).

The record behind these values is PubChem BioAssay (NCI).
